PLK1 PBD inh – qHTS for Inhibitors of PLK1-PDB (polo-like kinase 1 - polo-box domain): Primary Screen; 360,000 compounds, 2.8% hits; Serine/threonine-protein kinase PLK1 (Homo sapiens), P53350; Potency, µM, without a hit: max response, negative = inhibition, usual class: inhibitors; AID 720504, 2013; Plk1 PBD binding of FITC phosphopeptide, fluorescence polarization; also: series mostly up to about 57 µM; % is scaled to controls: 0 for no effect and ±100 for the full control effect; nearly all actives have a fitted effect of over 65% in size
HP1b chromo inh – HTS for Inhibitors of HP1-beta Chromodomain Interactions with Methylated Histone Tails; AlphaScreen HP1-beta / biotin-H3K9me3 peptide binding; Chromobox protein homolog 1 (Homo sapiens), P83916; 390,000 compounds, 0.56% hits; Potency, µM (series often up to 114 µM), for inactives: at the highest dose activity change, negative = inhibition, hits mostly inhibitors; AID 540317, 2011; also: nearly all actives have a fitted effect of over 70% in size
Target sequence (P83916 whole entry, looked up): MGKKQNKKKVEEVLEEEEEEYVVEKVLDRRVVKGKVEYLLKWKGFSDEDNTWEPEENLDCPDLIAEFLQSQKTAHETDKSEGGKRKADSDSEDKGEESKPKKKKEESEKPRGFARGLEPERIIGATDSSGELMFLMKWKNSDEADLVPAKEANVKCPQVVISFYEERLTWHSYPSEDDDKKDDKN
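Compound inhibition of the preformed complex between 50 nM HP1-beta and 50 nM biotinylated H3K9me3 peptide was read by AlphaScreen. Buffer was PBS pH 7.4 with 0.01% Tween-20. Incubations ran 30 min at room temperature, with 10 ug/mL donor/acceptor beads.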
JMJD2A Tudor inh – qHTS Assay for Inhibitors of JMJD2A-Tudor Domain. AlphaScreen JMJD2A-Tudor / H3K4me3 peptide binding. Potency, µM (highest dose often 114 µM), for inactives: at the highest dose activity change, negative = inhibition, actives largely listed as inhibitors. 390,000 compounds, 4.4% hits. Lysine-specific demethylase 4A (Homo sapiens), O75164; also: % is scaled to controls: 0 for no effect and ±100 for the full control effect; nearly all actives have a fitted effect of over 50% in size
12-LOX inh – Primary qHTS assay for inhibitors of human arachidonate 12S-lipoxygenase (ALOX12): Round 2; Polyunsaturated fatty acid lipoxygenase ALOX12 (Homo sapiens), P18054; purified 12hLO, xylenol orange hydroperoxide absorbance; Potency, µM (top dose mostly 108 µM), without a hit: top-dose activity change, negative = inhibition, actives largely listed as inhibitors; 580,000 compounds, 1.1% hits; also: % is scaled to controls: 0 for no effect and ±100 for the full control effect
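Purified human 12hLO at 150 nM in 25 mM Hepes, 0.01% Triton X-100, pH 7.0, preincubated 15 min at room temperature with compound. Reaction started with 40 uM arachidonic acid, 30 min at room temperature. Hydroperoxide measured by Fe-xylenol orange, 573/405 nm absorbance ratio.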
BAZ2B block – qHTS Assay for Inhibitors of BAZ2B | AlphaScreen BAZ2B-H3K14Ac peptide displacement | Potency, µM (titrated, usually from 114 µM), inactives show top-dose activity change, negative = inhibition, most hits filed as inhibitors | AID 504333, 2011 | Bromodomain adjacent to zinc finger domain protein 2B (Homo sapiens), Q9UIF8 | 360,000 compounds, 4.4% hits; also: % is scaled to controls: 0 for no effect and ±100 for the full control effect; nearly all actives have a fitted effect of over 60% in size
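Protein-peptide AlphaScreen: BAZ2B 50 nM, b-H3K14Ac 50 nM, 1x PBS pH 7.4 + 0.01% Tween-20. Preincubation 30 min RT; cpd 30 min RT (top 110 uM); beads 20 min RT, light-protected.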
G9a block – qHTS Assay for Inhibitors of Histone Lysine Methyltransferase G9a; Histone-lysine N-methyltransferase EHMT2 (Homo sapiens), Q96KQ7; G9a H3K9 monomethylation, AlphaScreen, 2 h; Potency, µM (top dose mostly 102 µM), for the others: at the highest dose activity, negative = inhibition, hits mostly inhibitors; 350,000 compounds, 8.8% hits; also: % is scaled to controls: 0 for no effect and ±100 for the full control effect; nearly all actives have a fitted effect of over 75% in size
Target sequence (Q96KQ7 913-1193 limits assumed): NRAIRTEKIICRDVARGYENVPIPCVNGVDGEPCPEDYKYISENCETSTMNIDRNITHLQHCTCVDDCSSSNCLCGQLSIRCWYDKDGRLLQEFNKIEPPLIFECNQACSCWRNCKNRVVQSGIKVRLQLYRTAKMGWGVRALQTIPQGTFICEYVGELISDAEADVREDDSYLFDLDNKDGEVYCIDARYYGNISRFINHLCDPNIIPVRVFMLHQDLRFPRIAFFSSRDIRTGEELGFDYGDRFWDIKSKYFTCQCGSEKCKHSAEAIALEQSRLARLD
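Methyltransferase reactions run at room temperature for 2 h (20 nM enzyme, 500 nM biotin-H3K9 peptide, 20 uM SAM) after a 15 min compound preincubation; product detected by AlphaScreen beads and anti-H3K9me1 antibody.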
* = called active by the depositor; u = inconclusive; x = not tested or not shown; ! = not active in a repeat; [ ] = dose if it differs, or a comment. Most compounds without a hit are left out; they make up all but 9% or so of the library. Calls follow the shape of the dose curve; as a rule, active = well fitted curve in the direction sought with a large enough effect; inconclusive = small, poorly fitted or top-dose-only effect, or another doubt; inactive = no such curve, though single readings can be large; an effect the other way counts as inactive or inconclusive. Potency is read from the fitted curve at half-maximal effect.

SMILES	PLK1 PBD inh	HP1b chromo inh	JMJD2A Tudor inh	12-LOX inh	BAZ2B block	G9a block
Cc1cc(C)c(C)c(S(=O)(=O)N2CCC(C(=O)OCC(=O)NC3CCS(=O)(=O)C3)CC2)c1C (stereo not drawn)	-7%	19%	-19%	-8%	x	x
Cc1cc(SCNC(=O)c2ccccc2)ncn1	-25%	u	28µM*	u	-39%	u
CCn1c(-c2csc3c2CCC(C)C3)n[nH]c1=S (stereo not drawn)	-4%	-10%	35µM*	u	-30%	6.3µM*
CN(C)S(=O)(=O)n1cc(/C=C(\NC(=O)c2ccccc2)C(=O)N2CCCCC2)c2ccccc21	5%	x	x	-19%	x	x
CCOC(=O)C(=Cc1ccc(Br)cc1)C(=O)OCC	17µM*	121%	89%	2%	44%	-4%[12.7 µM]
CCOC(=O)C1=C[C@]2(CC)CCCN3CCc4c(n1c1ccccc41)[C@@H]32	-17%	26%	-34%	u	u	22µM*!
Nc1c(C(=O)Nc2ccc(F)cc2)sc2nc(-c3ccco3)ccc12	-17%	64%	-16%	u	10%	40µM*
CCOc1ccc(NC(=O)C2CC(=O)N(Cc3ccco3)C2)cc1 (stereo not drawn)	2%	46%	-5%	12%	4%	15%[12.7 µM]
Cc1cc(C)cc(NC(=S)N2CCN(C(=O)c3ccco3)CC2)c1	-21%	18%	-17%	-15%	-15%	-25%
CC(C)(C)NC(=O)C(OC(=O)Cn1nnc(-c2ccc(F)cc2)n1)c1ccncc1 (stereo not drawn)	1%	35%	-11%	-14%	-7%	-16%
CN1/C(=C\C=C(C#N)C#N)C(C)(C)c2ccccc21	-50%	16%	-17%	-5%	-7%	13%
COc1cc2nc(N3CCNCC3)nc(N)c2cc1OC	-2%	u	u	-3%	-1%	u
COc1ccc(/C=C2\SC(=S)N(CCCC(=O)NNC(=O)c3ccccc3O)C2=O)cc1	24µM*	u	-13%[11.4 µM]	-27%	50µM*	2%
O=C(CSc1ccc(Br)cc1)N1CCN(C(=O)c2ccco2)CC1	-17%	46%	-8%	u	-6%	45µM*
Cc1ccccc1CN(C)C(=O)COC(=O)CSc1ccc([N+](=O)[O-])cc1	-20%	2%	-29%	u	-4%	u
N#Cc1c(SCc2c(Cl)cccc2Cl)nc(N)[nH]c1=S	30µM*	20%	-24%	32µM*	u	41%[12.7 µM]
CC(=O)c1cccc(CN2CCCC(C(=O)Nc3cccc(-n4cccn4)c3)C2)c1 (stereo not drawn)	-4%	38%	-3%	u	-32%	u
CC(=O)c1sc(NC(=O)c2ccc3c(c2)OCO3)nc1C	-12%	30%	-22%	25%	-14%	20%[0.501 µM]
Cc1ccccc1-c1nc(SCC(=O)NCCc2ccc(Cl)cc2)n2[nH]c(=O)cc2n1	x	x	x	-9%	x	x
CC1=NN(c2ccccc2)C(=O)/C1=C\c1cn(CCC#N)nc1-c1ccc(Cl)cc1	0%	u	u	-7%	u	4.5µM*
O=C(NCCCn1ccnc1)c1ccc2nccnc2c1	-25%	20%	-11%	51%	50µM*	x
COc1cc2c(C#N)c(N3CCN(C)CC3)nc(N)c2c(N)n1	x	x	x	6%	4%	50µM*
Cc1ccccc1C(N)=O	-5%	24%	-14%	0%	x	x
CC(=O)N1c2ccc(S(=O)(=O)N3CCCC3)cc2CC1C(=O)NCc1cccc(F)c1 (stereo not drawn)	24µM*	-6%	u	11%	-11%	29%
Cn1c(=O)oc2cc(S(=O)(=O)N3CCN(C(=O)c4ccco4)CC3)ccc21	2%	18%	6%	-3%	x	x
COc1ccccc1N1CCN(CC(=O)Nc2nccs2)CC1	-1%	21%	-15%	20µM*	-21%	18%
Cc1ccc(C(=O)NC(=S)c2c(C)cc3ccccn23)cc1	-2%	x	x	7.9µM*	x	x

Screening data as filed in PubChem.
